8 compounds from PubChem BioAssay (NCI) can be followed below.

The experiment is described as follows: NCI Yeast Anticancer Drug Screen. Data for the CLN2oe strain (AID 163).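 Further: 0% = growth of vehicle-only control cultures.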 The note with it: S. cerevisiae CLN2oe strain, hits give high values. On the procedure: Growth inhibition of yeast strains with defined genetic alterations is measured as a screen for potential anti-cancer activity. Selected strains with alterations in DNA damage repair or cell cycle control were exposed to compounds and growth inhibition was measured relative to vehicle treated controls. The strain used in this assay is CLN2oe

The structures appear in SMILES notation. Compounds without any hit were thinned out: in the full panel of roughly 79,000, 15% have a hit. Values without a mark were called inactive. Active and inactive are the calls of the source. No stated cut-off is given here; in the data, active means growth inhibition above about 70%; inactive means the rest.

Take `CCCCCCCSCC1C(=O)C23C(O)C1CCC2C12COC3(O)C(O)C1C(C)(C)CCC2O` (stereo not given): the growth inhibition was 19% (at 1.2 µM); 6% (at 3.7 µM); 89% (active) (at 11.0 µM); 97% (active) (at 33.0 µM); 91% (active) (at 100.0 µM).

For `CC(C)CCC[C@@H](C)[C@H]1CC[C@H]2[C@@H]3CC[C@H]4C[C@H](N)CC[C@]4(C)[C@H]3CC[C@]12C`, the growth inhibition runs as follows: (at 1.2 µM) -7%; (at 3.7 µM) -5%; (at 11.0 µM) -4%; (at 33.0 µM) -16%; (at 100.0 µM) -7%.

With `CC(C)OC(=O)NNc1cc(Cl)ccc1Cl`, the growth inhibition (at 1.2 µM) was -1%; the growth inhibition (at 3.7 µM) is 4%; the growth inhibition (at 11.0 µM) was 29%; the growth inhibition (at 33.0 µM) is 50%; the growth inhibition (at 100.0 µM) is 59%.

As for `O=C(CCCN1CCC(Nc2ccc(F)cc2)(c2nnnn2C2CCCCC2)CC1)c1ccc(F)cc1`, the growth inhibition (at 1.2 µM) is -8%; the growth inhibition (at 3.7 µM) was -10%; the growth inhibition (at 11.0 µM) was -7%; the growth inhibition (at 33.0 µM) is 31%; the growth inhibition (at 100.0 µM) is 99% (active).

In the case of `CN(C)CCNC(=Cc1ccc2ccccc2[n+]1C)NCCN(C)C`, the growth inhibition (at 1.2 µM) is -3%; the growth inhibition (at 3.7 µM) is 0%; the growth inhibition (at 11.0 µM) was 0%; the growth inhibition (at 33.0 µM) was 4%; the growth inhibition (at 100.0 µM) is -1%.

On to `NCCCSc1ccccc1`, for which the growth inhibition is -4% (at 1.2 µM); -3% (at 3.7 µM); 0% (at 11.0 µM); -4% (at 33.0 µM); -5% (at 100.0 µM).

As for `CCCCCCNCCCNc1c2ccccc2nc2cccc([N+](=O)[O-])c12`, the growth inhibition by setting is: (at 1.2 µM) -6%; (at 3.7 µM) -6%; (at 11.0 µM) -5%; (at 33.0 µM) 29%; (at 100.0 µM) 93% (active).

Turning to `CC12CCC(CC(=O)/C1=C(/Br)I)C2(C)C` (stereo not given), the growth inhibition was -1% (at 1.2 µM); 4% (at 3.7 µM); 2% (at 11.0 µM); 0% (at 33.0 µM); 6% (at 100.0 µM).
